In PubChem BioAssay:
The source made the active and inactive calls.

Test: E. coli acrAB mutant growth effects, primary screen, E. coli filamentation inducers, strain DRC39, OD650, 48 h (AID 1179);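 note: screen aims at cell division blockers that make cells filament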
Details: E. coli DRC39 delta-acrAB growth, higher = more signal, called active from +8 up or from −8 down

z-score, inactive:
CCCC=C(CCC)[C@@H](NC(=O)c1ccc(-c2ccccc2)cc1)c1ccc(C(=O)OC)cc1 -0.21, COC(=O)[C@@]1(Cc2ccccc2)[C@H]2c3cc(C(=O)N4CCCC4)n(Cc4ccccn4)c3C[C@H]2CN1C(=O)c1ccccc1 -0.551, O=C(CS)NCCCCCNC(=O)[C@@H]1C[C@@H]2C(=O)N[C@@H](Cc3ccccc3)C(=O)N2[C@@H]1c1ccc(O)cc1 0.904, CC(C)C[C@@H]1NC(=O)[C@H]2C[C@@H](C(=O)NCCCCCCN(C)C)[C@@H](c3cccc(OCCO)c3)N2C1=O 0.0484, COCCCNC(=O)[C@@]1(CCS(=O)(=O)c2ccccc2)N=C(c2ccc(OCCCO)cc2)O[C@H]1c1ccccc1 0.953, Cc1ccc(S[C@]2(C(=O)NCC(F)(F)F)CC(=O)N(Cc3ccccc3Cl)[C@@H]2c2ccc(CO)cc2I)cc1 0.465, O=C1O[C@@H](c2ccccc2)[C@@H](c2ccccc2)N2[C@@H](c3ccc(OCCO)cc3)[C@]3(C(=O)Nc4ccc(C#CCCO)cc43)[C@@H](C(=O)N3CCCCCCC3)[C@H]12 0.543, CCOC(=O)C1=CCC(c2cc3ccccc3[nH]2)NC1 (stereo unspecified) -0.391, O=C1NC(=O)C2C1C=CC(C(O)Cc1ccccc1)N2Nc1ccccn1 (stereo unspecified) 1.42, C#C[C@@H]1Oc2ccccc2S(=O)(=O)N2CCC[C@H]12 -0.816, COc1ccc([Si](C)(C)[C@H]2[C@H](CCO)O[C@@]3(C(=O)N(Cc4cccc(NC(=O)[C@H](C)O)c4)c4ccccc43)[C@@H]2C)cc1 1.14, C=CCOC(=O)[C@H]1[C@@H]2C(=O)O[C@@H](c3ccccc3)[C@@H](c3ccccc3)N2[C@@H](c2ccc(OCCOC(=O)[C@H]3C[C@H]4C(=O)N5CCC[C@H]5C(=O)N4[C@H]3c3cccc(OCCO)c3)cc2)[C@]12C(=O)Nc1ccc(I)cc12 -0.553, C=C(/C(=C/C[C@@H](OC(=O)c1ccncc1)c1ccc(OCCO)cc1)c1cnc2ccccc2c1)C(C)C 0.432, O=C1C[C@]2(c3ccc([N+](=O)[O-])cc3)C(=O)N(CCN3CCOCC3)c3cc(CO)ccc3[C@H]2N1CC12CC3CC(CC(C3)C1)C2 -0.0127, CC(C)C[C@@H]1NC(=O)[C@H]2C[C@@H](C(=O)O)[C@@H](c3ccc(O)cc3)N2C1=O -0.456, COCCOC(=O)N1C(=O)[C@@]2(c3cc(C#Cc4ccc(OC)cc4)ccc31)[C@H](c1ccc(O)cc1)N1[C@H](c3ccccc3)[C@H](c3ccccc3)OC(=O)[C@H]1[C@@H]2C(N)=O 0.0669, CC(C)NC(=O)[C@@]1(C)c2ccccc2C(=O)N(Cc2cc(F)cc(C(F)(F)F)c2)[C@H]1c1ccc(CO)cc1 -0.043, COCCOC(=O)N1C(=O)[C@@]2(c3ccccc31)[C@H](C(N)=O)[C@H]1C(=O)O[C@H](c3ccccc3)[C@H](c3ccccc3)N1[C@@H]2c1ccccc1OCCO -0.158, CN1C(=O)C2C=CC(C(O)c3ccc(I)cc3)N(NC(=O)OC(C)(C)C)C2C1=O (stereo unspecified) -0.18, C=CCC(OC(C)=O)[C@@H]1[C@@H](N(Cc2cc3ccccc3o2)C(=O)Cc2ccc(F)cc2)c2cc(OCCCO)ccc2N1C(=O)Cc1ccc(OC)cc1 (stereo partly specified) -0.416, CN1C(=O)C2C=CC(C(O)C(c3ccccc3)c3ccccc3)N(NC(=O)OC(C)(C)C)C2C1=O (stereo unspecified) -0.577, COCCCNC(=O)[C@]1(CCC(=O)OC(C)(C)C)N=C(c2ccc(OCCCO)cc2)O[C@@H]1c1ccccc1N=[N+]=[N-] 0.0528, O=C1O[C@@H](c2ccccc2)[C@@H](c2ccccc2)N2[C@@H](c3ccccc3OCCO)[C@]3(C(=O)Nc4ccc(C#CCCO)cc43)[C@@H](C(=O)O)[C@H]12 -0.781, CN1C(=O)C2C(C1=O)C1C=C(CCCO)C2C(c2ccc(CN3CCCC3)cc2)N1C (stereo unspecified) -0.296, COC(=O)[C@@]1(Cc2ccc(F)cc2)[C@@H]2C(=CC(=O)[C@H]2CC(=O)C(=O)N(C)C)CN1C(=O)c1ccccc1 0.0104, [N-]=[N+]=NCc1ccccc1C[C@]1(C(=O)NCc2ccccc2)N=C(c2ccc(OCCCO)cc2)O[C@H]1c1ccccc1N=[N+]=[N-] -0.0271
